Screening data as filed in PubChem.
IL1B secr inh = inflammasome signaling inhibition, IL-1 beta readout | THP-1 LPS/ATP IL-1B secretion, AlphaLISA, 16 h; stronger effect = lower value | activity change, % at 57.5 µM | 360,000 compounds, 4.7% hits | AID 743279; in the data active = activity change below about -50%; inconclusive = mostly about -30% to -49%
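Secreted IL-1B measured by AlphaLISA bead assay after 16 h compound exposure of THP-1 cells; compounds (final up to 57.5 uM) added 1 h before LPS (250 ng/mL) and ATP (1.25 mM) stimulation; lower signal means less secretion.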
HT1080NT lethal = kills 2HG-producing HT-1080-NT fibrosarcoma cells. HT-1080-NT fibrosarcoma viability, CellTiter-Glo ATP luminescence, 48 h. Potency, µM (titrated, usually from 46.1 µM), for inactives: at the highest dose activity, negative = less viability, hits mostly cytotoxic. 360,000 compounds, 1.6% hits. AID 686970;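 also: NT is the 2HG producing partner of a matched IDH1 knockdown line; potency is read from the fitted curve at half-maximal effect; 0% = DMSO-treated cells and -100% = media-only wells without cells; nearly all actives have a fitted effect of over 55% in size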
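Read-out is CellTiter-Glo luminescence after 10 minutes at room temperature, following 48 hours' compound treatment of HT-1080-NT cells (750 cells/well, RPMI, 5% FBS, 37 degrees C).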
ALOX12 inh = blocks human arachidonate 12S-lipoxygenase. P18054. purified 12hLO, xylenol orange hydroperoxide absorbance. AID 1671190. 580,000 compounds, 1.1% hits. Potency, µM (doses to about 108 µM), without a hit: top-dose activity change, negative = inhibition, usual class: inhibitors; also: potency is read from the fitted curve at half-maximal effect
Target sequence (P18054 whole entry, looked up): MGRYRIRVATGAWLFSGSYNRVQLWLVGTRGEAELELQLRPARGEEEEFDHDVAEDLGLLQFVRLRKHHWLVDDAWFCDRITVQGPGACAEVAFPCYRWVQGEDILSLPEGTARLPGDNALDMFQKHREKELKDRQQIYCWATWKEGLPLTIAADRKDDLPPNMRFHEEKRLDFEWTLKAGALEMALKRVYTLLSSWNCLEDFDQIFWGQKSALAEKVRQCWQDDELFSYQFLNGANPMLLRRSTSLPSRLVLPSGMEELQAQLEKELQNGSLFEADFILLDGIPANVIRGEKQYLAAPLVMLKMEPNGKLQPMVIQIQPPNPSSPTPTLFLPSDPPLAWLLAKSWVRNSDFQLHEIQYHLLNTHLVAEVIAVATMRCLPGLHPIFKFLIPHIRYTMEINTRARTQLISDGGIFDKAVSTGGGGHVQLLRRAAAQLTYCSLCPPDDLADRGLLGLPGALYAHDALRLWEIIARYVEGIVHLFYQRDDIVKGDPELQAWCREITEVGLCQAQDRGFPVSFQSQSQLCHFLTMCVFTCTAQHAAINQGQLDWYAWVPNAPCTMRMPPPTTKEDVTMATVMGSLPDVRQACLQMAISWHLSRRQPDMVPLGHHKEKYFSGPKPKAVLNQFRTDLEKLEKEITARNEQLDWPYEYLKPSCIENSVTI
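Purified human 12hLO (150 nM final) in 25 mM Hepes, 0.01% Triton X-100, pH 7.0 was preincubated 15 min at room temperature with compound. Then 40 uM arachidonic acid was added, 30 min. Hydroperoxide was read by Fe-XO absorbance ratio 573/405 nm.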
HT1080 IDH1KD tx = kills HT-1080 cells with IDH1 knockdown; Potency, µM (top dose mostly 46.1 µM), for inactives: at the top dose activity, negative = toxicity, most hits filed as cytotoxic; HT-1080 IDH1 knockdown viability, ATP luminescence, 48 h; AID 686971; 360,000 compounds, 2% hits;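 also: potency is read from the fitted curve at half-maximal effect; 0% = DMSO wells and -100% = cell-free medium wells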
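CellTiter-Glo luminescence after 48 h compound exposure at 37 degrees C of IDH1-knockdown HT-1080 cells in 5% FBS RPMI. %Activity scaled between DMSO wells and cell-free media wells, with curves fitted and assigned curve classes.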
TDP1 cell noCPT = qHTS for Inhibitors of human tyrosyl-DNA phosphodiesterase 1 (TDP1): qHTS in cells in absence of CPT. 420,000 compounds, 15% hits. Potency, µM (highest dose often 46.2 µM), for the others: at the highest dose activity change, negative = growth inhibition, actives largely listed as inhibitors. DT40 Tdp1-/- hTDP1 cells, no CPT, ATP luminescence, 48 h; also: potency is read from the fitted curve at half-maximal effect; nearly all actives have a fitted effect of over 55% in size
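Camptothecin absent (DMSO only). Human TDP1-complemented DT40 knockout cells, 400 cells/well, 37 °C for minimum 48 hr; ATP measured via CellTiter-Glo, 30 min dark incubation, luminescence.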
TDP1 cell CPT = DT40-hTDP1 cell growth loss with CPT. Potency, µM (top dose mostly 46.2 µM), for inactives: at the highest dose activity change, negative = growth inhibition, hits mostly inhibitors. chicken DT40 Tdp1-/-;hTDP1 cells + 20 nM CPT, ATP luminescence, 48 h. 420,000 compounds, 12% hits; also: potency is read from the fitted curve at half-maximal effect; nearly all actives have a fitted effect of over 55% in size
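Cell growth measured by CellTiter-Glo luminescence after a minimum 48 h, 37 C compound exposure with 20 nM CPT in Tdp1-knockout DT40 cells stably expressing hTDP1, seeded 400/well; qHTS titration format.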
* marks the source's active call; other numbers are inactive results; ? = inconclusive; . = no result given; [ ] = dose if it differs, or a comment. This excerpt belongs to a sample that is enriched for hits. Unless noted, calls follow the shape of the dose curve; as a rule, active = well fitted curve in the direction sought with a large enough effect; inconclusive = small, poorly fitted or top-dose-only effect, or another doubt; inactive = no such curve, though single readings can be large; an effect the other way counts as inactive or inconclusive. Unless noted, % is scaled to controls: 0 for no effect and ±100 for the full control effect.

SMILES	IL1B secr inh	HT1080NT lethal	ALOX12 inh	HT1080 IDH1KD tx	TDP1 cell noCPT	TDP1 cell CPT
O=C(Cn1c(=O)n(Cc2ccc(F)cc2)c(=O)c2sccc21)NCc1ccco1	.	.	97%	.	.	.
COc1cc(NC(=O)CSc2nc3nc(C)c(Cc4ccc(C)cc4)c(C)n3n2)cc(OC)c1	.	.	?	.	8.2µM*	?
O=C(Nc1ccc(Br)cc1)c1ccc(Br)c(S(=O)(=O)N2CCCCC2)c1	.	.	2%	.	18µM*	?
O=C(Nc1cccnc1)c1ccc(Br)s1	-6	?	-59%	10µM*	?	?
COc1cccc(-c2onc3ccc(C(=O)/C=C/N(C)C)cc23)c1	-66*	-19%	?	-3%	16µM*	?
CCOC(=O)c1c(NC(=O)CC2Sc3ccc(C(F)(F)F)cc3NC2=O)sc(C)c1C (stereo not drawn)	4	8%	-4%	24%	?	?
COc1cccc(C=Cc2nccc3ccccc23)c1OC	-58*	-28%	?	-26%	16µM*	?
Cc1cccc(N2C(=O)CSC23C(=O)N(CC(=O)NCc2ccccc2Cl)c2ccccc23)c1 (stereo not drawn)	.	.	-14%	.	21µM*	?
O=C(c1ccc(S(=O)(=O)Cc2ccccc2Cl)c([N+](=O)[O-])c1)N1CCOCC1	-100*	?	4%	-23%	21µM*	21µM*
O=C(NCc1ccccc1)C1CCN(c2nc(-c3ccccc3)nc3c2CCC3)CC1	-5	-6%	?	-4%	21µM*	18µM*
COc1cc(C(=O)Nc2ccc(NC(=O)c3cccc(Cl)c3)nc2)cc(OC)c1OC	-4	-6%	-15%	?	8.2µM*	26µM*
COc1ccc2cnn(CC(=O)Nc3ccc(F)c(Cl)c3)c(=O)c2c1OC	.	.	20%	.	.	.
O=C(NCCc1ccccc1)N(C1CCOCC1)C1CCN(CC2CCCCC2)CC1	.	.	25%	.	.	.
CCCCN1C(=O)C(=O)N(CC(=O)N2N=C3/C(=C/c4ccco4)CCCC3C2c2ccco2)C1=O (stereo not drawn)	-10	6%	0%	10%	-3%	12%
CCn1nnnc1SCC(=O)N1c2ccccc2NC(=O)CC1C (stereo not drawn)	-6	-3%	12%	-2%	0%	-3%
CC1(Cc2ccc(Cl)cc2)C(=O)Nc2c(Cl)cccc21 (stereo not drawn)	38	?	.	10%	?	-20%
OCCC1CN(c2cc(C(F)(F)F)ccn2)CCN1CC1CCCCC1 (stereo not drawn)	.	.	45%	.	.	.
COc1ccc(S(=O)(=O)N2CCN(C(=O)c3cccs3)CC2)cc1	-12	3%	0%	8%	-17%	-13%
COc1ccc(N(Cc2ccco2)C(=O)c2ccccc2F)cc1OC	-6	4%	0%	-2%	?	?
Cc1ccc(CNC(=S)NNC(=O)C(C)(C)O)cc1	.	.	9%	.	.	.
CC(C)n1nc(C(=O)Nc2ccc(S(=O)(=O)C(F)F)cc2)c2ccccc2c1=O	.	.	0%	.	.	.
O=C(O)CCC(=O)N1CC=C(c2ccccc2)CC1	21	6%	13%	0%[9.24 µM]	-3%	-28%
Cc1c(Cl)cccc1NC(=S)NC1CCN(Cc2ccccc2)CC1	-73*	-21%	?	-12%	?	?
COc1cc2c(cc1OC)-c1nnc(-c3cccs3)n1C1(CCCC1)C2	2	0%	-16%	0%	21µM*	21µM*
NS(=O)(=O)c1ccc(CCNc2ncnc3c2cnn3-c2ccccc2)cc1	.	.	6%	.	.	.
SMILES	IL1B secr inh	HT1080NT lethal	ALOX12 inh	HT1080 IDH1KD tx	TDP1 cell noCPT	TDP1 cell CPT
Cc1ccc(S(=O)(=O)N2CCCc3cc(NC(=O)c4ccc(C(F)(F)F)cc4)ccc32)cc1	.	.	-66%	.	21µM*	?
CCCCC1=CC2=CC(=O)C(C)(OC(=O)CC)C(=O)C2=CN1c1ccc(OC)cc1 (stereo not drawn)	25	-5%	207%	-2%	?	26µM*
Cn1c(=O)[nH]c(=O)c2c1nc(N(CCO)Cc1ccccc1)n2CCCc1ccccc1	-8	-10%	81%	-24%	?	26µM*
Cc1csc2nc(O)c(C(=O)NCC3CCCO3)c(=O)n12 (stereo not drawn)	33	-19%	-16%	-11%	-11%	-13%
Clc1ccc(-c2nnc(C34CC5CC(CC(C5)C3)C4)o2)cn1	20	22%	.	22%	29µM*	?
O=C(Cn1ccn2nc(-c3ccc(F)cc3)c(CO)c2c1=O)Nc1ccc(F)c(F)c1	.	.	-17%	.	.	.
C=CCOc1c(Cl)cc(CNCCCN2CCOCC2)cc1OC	4	?	?	-6%	-77%	23µM*
Cc1ccsc1/C=C/C(=O)c1cc2ccccc2o1	.	.	12%	.	.	.
COc1ccc(CCn2c(C(C)C)nc3c(c(=O)c4ccccc4n3C)c2=O)cc1	-3	-7%	.	?	12µM*	16µM*
CCNC(=O)Nc1ccc(-n2nc(C)c(C(=O)OCC)c2C)nc1	6	0%	-5%	0%	?	18µM*
CCOC(=O)C1CCCN(C(=O)C2COC3(CCCCC3)N2C(=O)c2ccccc2Cl)C1 (stereo not drawn)	.	.	21%	.	.	.
CC(=O)Nc1ccc(C(=O)N2CCC3(CC2)N=C(c2cccc(Br)c2)NO3)cc1	.	.	25%	.	.	.
Cc1ccc(Nc2nc(N)nc(CSc3nnc(C4CC4)n3Cc3ccccc3)n2)cc1	.	.	7%	.	.	.
Cc1ccc2nc(-c3ccc(C)o3)c(Nc3ccccc3)n2c1	.	-6%	.	15%	4.5µM*	3.5µM*
COc1ccccc1-c1nc2nccc(-c3ccc(Cl)cc3)n2n1	.	.	-12%	.	.	.
COc1ccc(S(=O)(=O)N2CCN(c3ccccc3)CC2)cc1C(=O)N1CCCC1	10	3%	-3%	5%	-20%	-1%
COc1ccccc1NC(=O)CN1C(=O)C(c2ccc(F)cc2)=NC12CCCCC2	.	.	-3%	.	23µM*	?
Oc1ccc(-c2nc3c4c(ncn3n2)-c2ccccc2CC42CCCC2)cc1	-1	12%	-19%	17%	16µM*	15µM*
CC1(Oc2ccc(CC#N)cc2)CCN(Cc2ccc(-n3ccnc3)cc2)C1 (stereo not drawn)	-1	27%	?	18%	13µM*	?
